This is a sample that favours compounds with a hit; in the whole collection about 2.7% have one here.
Shn3 inh set2 – reduces Shn3 3'UTR luciferase signal in osteoblasts; Clone20 osteoblast Shn3 3'UTR firefly luciferase, 24 h; inhibition, % at 12.5 µM; 0.52% of 360,000 active;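 active = mean inhibition of at least 75% with every replicate also reaching 75%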;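 note: 0% = median of neutral control wells and 100% = pilot-screen positive control compound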
HIF-2a block – HIF-2a inhibition; 786-0 RCC cells HIF-2a reporter, luciferase luminescence, overnight; inhibition, % at 18.8 µM; 0.72% of 360,000 active; AID 624352;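 active = inhibition of the luminescence signal of 40% or more relative to plate controls, in a single-dose primary screen at 18.75 µM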
KKLEB tox – CF airway cell cytotoxicity counter-screen; activity change (cytotoxicity), % at 5 µM; 0.36% of 360,000 active; AID 602141; KKLEB CF airway cells viability, ATPlite luminescence, overnight; hits give low values; cells stimulated with P. aeruginosa culture filtrate;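 active = corrected activity change at or below -50% at 5 µM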
Peg3 promoter – reduces Peg3 promoter-driven luciferase expression in HeLa | inhibition, % at 20 µM | 1.7% of 360,000 active | HeLa PEG-Prom luciferase reporter, luminescence, overnight | AID 588405;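 active = inhibition of at least 50% at 20 µM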
TRPM1 prom inh – reduces MITF-dependent TRPM1 promoter luciferase signal; SK-MEL-5 TRPM1 promoter luciferase, 24 h; inhibition, % at 12.5 µM; 0.83% of 330,000 active; AID 488899;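 active = mean inhibition across replicates of 60% or more, whatever share of single replicates reaches that level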
CF NFkB inh – blocks PAF-induced NF-kB reporter in cystic fibrosis cells; inhibition, % at 5 µM; KKLEB NF-kB-GFP reporter, GFP fluorescence overnight; AID 588850; 0.86% of 360,000 active;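 active = at least 50% inhibition at 5 µM, scaled per plate between neutral and stimulator controls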;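 note: PAF is a Pseudomonas aeruginosa culture filtrate used as stimulus; plate controls were PAF-stimulated DMSO wells for no effect and unstimulated DMSO wells for full effect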
Starred values were filed as active, the others as inactive.

Screening CCCNC(=O)N(C)C[C@H]1Oc2cc(Br)ccc2S(=O)(=O)N([C@@H](C)CO)C[C@@H]1C returned Shn3 inh set2 -9.4, HIF-2a block 6.1, KKLEB tox 6.9, Peg3 promoter -8.2 and CF NFkB inh -13.7.
COc1ccc(-c2csc(NC(=O)C3CCN(c4ncnc5sc(C)c(C)c45)CC3)n2)cc1OC was read as Shn3 inh set2 95.6*, HIF-2a block -10.6, KKLEB tox -3.4, Peg3 promoter 49.0, TRPM1 prom inh 85.7* and CF NFkB inh 38.0.
`C=CCC[C@H](Cc1ccc(F)cc1)C(=O)OC[C@@H](Cc1c[nH]c2ccccc12)NC(=O)[C@H](CC=C)CC(=O)N(CCO)Cc1ccccc1` gave Shn3 inh set2 inconclusive, HIF-2a block -10.2, KKLEB tox -12.0, Peg3 promoter 64.5*, TRPM1 prom inh 16.9 and CF NFkB inh 14.3.
O=[N+]([O-])c1ccc(N2N=C(c3ccccc3)CC2c2ccccc2O)cc1 (configuration not stated) was read as Shn3 inh set2 56.1, HIF-2a block -0.1, KKLEB tox -37.1, Peg3 promoter 53.0*, TRPM1 prom inh 2.9 and CF NFkB inh 40.8.
`COc1ccc(C(=O)OCC(=O)Nc2ncc([N+](=O)[O-])s2)cc1OC` gave Shn3 inh set2 86.3*, HIF-2a block -29.0, KKLEB tox 4.5, Peg3 promoter -35.5, TRPM1 prom inh 4.5 and CF NFkB inh 12.4.
O=C(CNC(=O)c1ccc(F)cc1)N/N=C/c1cc(Br)ccc1OCc1ccccc1 was read as Shn3 inh set2 -8.9, HIF-2a block -34.1, KKLEB tox 0.3, Peg3 promoter -6.9, TRPM1 prom inh -9.8 and CF NFkB inh 8.4.
CC1CCN(CCCn2c(SCC(=O)Nc3ccccc3Cl)nc3ccccc3c2=O)CC1 was read as Shn3 inh set2 -12.2, HIF-2a block 4.3, KKLEB tox -9.4, Peg3 promoter 8.7, TRPM1 prom inh -20.0 and CF NFkB inh -16.3.
Cc1ccc2ccc(C(Nc3ccccc3)c3ccc(C(C)C)cc3)c(O)c2n1 (configuration not stated) was read as HIF-2a block -11.8.
For CC(=O)OC(C(=O)NCCN1CCOCC1)c1c(F)cccc1F (configuration not stated) the results were Shn3 inh set2 -10.6, HIF-2a block 24.8, KKLEB tox -4.1, Peg3 promoter 4.5, TRPM1 prom inh -9.4 and CF NFkB inh -9.9.
Screening O=C(CN1C(=O)NC(Cc2ccccc2)C1=O)Nc1ccccc1OC(F)F (configuration not stated) returned Shn3 inh set2 5.3, HIF-2a block 2.3, KKLEB tox -9.5, Peg3 promoter 0.3, TRPM1 prom inh 2.7 and CF NFkB inh 26.8.
CN1CCN(C(=O)CCN2C(=O)/C(=C\c3ccc(F)cc3)SC2=S)CC1 was read as Shn3 inh set2 -75.5, HIF-2a block -17.4, KKLEB tox 12.2, Peg3 promoter 14.9, TRPM1 prom inh 3.0 and CF NFkB inh 7.3.
For O=[N+]([O-])/C=C/c1cn(Cc2ccc(F)cc2)c2ccccc12 the results were Shn3 inh set2 32.6, HIF-2a block 22.4, KKLEB tox -3.0, Peg3 promoter 53.0*, TRPM1 prom inh 22.4 and CF NFkB inh -2.2.
`Cc1ccc(S(=O)(=O)O/N=C2\CCCc3ccccc32)cc1` gave Shn3 inh set2 0.9, HIF-2a block 10.9, KKLEB tox 5.2, Peg3 promoter 10.8, TRPM1 prom inh 10.0 and CF NFkB inh 1.0.
COc1ccccc1C(=O)NCC[N+](C)(C)C was read as HIF-2a block 0.4.
`CCN1CCN(C(=O)c2cnn3c(C(F)F)cc(-c4ccc(C)cc4)nc23)CC1` gave Shn3 inh set2 7.0, HIF-2a block 9.2, KKLEB tox 0.7, Peg3 promoter 7.6, TRPM1 prom inh 10.0 and CF NFkB inh -12.3.
Screening CC1=C(C(=O)Nc2ccccc2)C(c2ccc(C)cc2)N=C(Nc2nc3ccccc3o2)N1 (configuration not stated) returned Shn3 inh set2 67.9, HIF-2a block 2.4, KKLEB tox -17.4, Peg3 promoter 76.7*, TRPM1 prom inh 21.9 and CF NFkB inh 1.4.
Screening Nc1ccc2c(c1)C(=O)C(=O)c1ccccc1-2 returned Shn3 inh set2 96.8*, HIF-2a block 93.3*, KKLEB tox -96.4*, Peg3 promoter 99.8*, TRPM1 prom inh 107.0* and CF NFkB inh 79.8*.
`Cc1ccc(C(=O)Nc2cccc(C(F)(F)F)c2)cc1Nc1cncnc1` gave Shn3 inh set2 18.8, HIF-2a block 9.2, KKLEB tox -2.8, Peg3 promoter 18.0, TRPM1 prom inh -13.6 and CF NFkB inh 28.8.
Screening CCn1c(O)c(/C=C2\C=NN=C2c2ccc(C)cc2)sc1=S returned Shn3 inh set2 -1.8, HIF-2a block 9.9, KKLEB tox 6.5, Peg3 promoter 13.4, TRPM1 prom inh -0.2 and CF NFkB inh -4.7.
`COC(=O)c1ccc(OC(=O)CS(=O)c2ccccc2[N+](=O)[O-])cc1` (configuration not stated) gave Shn3 inh set2 -8.6, HIF-2a block 3.1, KKLEB tox 18.5, Peg3 promoter 0.5, TRPM1 prom inh 19.4 and CF NFkB inh -1.5.
For CC(=O)N1c2ccc(S(=O)(=O)N3CCC(C(=O)N4CCN(c5cc(Cl)ccc5C)CC4)CC3)cc2CC1C (configuration not stated) the results were Shn3 inh set2 89.1*, HIF-2a block 15.9, KKLEB tox -3.4, Peg3 promoter 11.2, TRPM1 prom inh 19.7 and CF NFkB inh 23.0.
COc1cccc(CN(C)C(=O)CC[C@H]2O[C@@H](n3ccc(=O)[nH]c3=O)[C@H](O)[C@@H]2O)c1 was read as Shn3 inh set2 -13.5, HIF-2a block 18.1, KKLEB tox 9.1, Peg3 promoter 16.2 and CF NFkB inh -4.4.
For CN(CC(=O)Nc1cccc(F)c1)C(=O)c1cc(-c2cccs2)nn1-c1ccccc1 the results were Shn3 inh set2 -0.6, HIF-2a block 8.9, KKLEB tox 3.6, Peg3 promoter 56.2*, TRPM1 prom inh 12.1 and CF NFkB inh -5.7.
For Nc1ccc(N(c2ccccc2)c2ccc(N)cc2)cc1 the results were Shn3 inh set2 17.0, HIF-2a block 11.2, KKLEB tox -18.9, Peg3 promoter 10.9, TRPM1 prom inh 58.0 and CF NFkB inh 87.0*.

High-throughput results deposited in PubChem by several laboratories.
